In the library only some 11% were active in any assay of this set; here they are far more common.
AMA1 RON2 block – inhibitors of Plasmodium falciparum AMA1-RON2 interaction | AlphaScreen AMA1-biotinylated RON2 peptide binding | Potency, µM (doses to about 58.2 µM), usual class: inhibitors | hit rate 0.2% among 360,000 | AID 720542; further: nearly all actives have a fitted effect of over 45% in size
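AMA1 (3D7) with his tag at 25 nM final met compounds first, then biotinylated RON2 peptide at 25 nM; detection used donor plus acceptor beads, 10 µg/mL apiece, read by AlphaScreen after 30 min at room temperature.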
HCV inh – inhibitors of hepatitis C virus infection; Potency, µM (series often up to 41.8 µM), actives largely listed as inhibitors; Huh7.5.1 HCVcc-Cre infection, luciferase reporter, 44 h; AID 651820; hit rate 3.4% among 340,000
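Infectious HCVcc-Cre (~0.5 moi) was added to cells just after compound, with cells seeded 4 h earlier at 1,000 per well. Luciferase activity after 44 h culture reported infection; substrate was incubated 15 min at room temperature before reading.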
Pf growth 96h – P. falciparum growth inhibition at 96 hours | P. falciparum luciferase reporter growth, 96 h | Potency, µM (highest dose often 28.7 µM), most hits filed as inhibitors | hit rate 6.9% among 320,000 | AID 504834
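Infected RBCs, 2% Hct / 0.05% parasitemia final; luciferase-reporter P. falciparum; cpd 96 h, 37 C, 5% CO2; luciferase detection reagent; luminescence.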
Pf growth 48h – inhibits P. falciparum growth in the first generation, 48 h; P. falciparum luciferase growth in erythrocytes, 48 h; AID 504832; Potency, µM (series often up to 28.7 µM), most hits filed as inhibitors; hit rate 5.9% among 310,000
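In quantitative HTS format, infected erythrocytes bearing luciferase-reporter parasites were treated for a single generation at 37 C. Luminescence after adding detection reagent served as the growth measure.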
Each line names hits and unclear results; the compound was inactive in the other large screens. The call rests on the fitted dose curve; in most records, active means well fitted curve in the direction sought with a large enough effect; inconclusive means small, poorly fitted or top-dose-only effect, or another doubt; inactive means no such curve, though single readings can be large; an effect the other way counts as inactive or inconclusive.

CC(C)C[C@H]1CNC(=O)C(=O)N1CC1CCN(CC2CCC(C)CC2)CC1 (some centres undefined)	none (no result: HCV inh, Pf growth 96h, Pf growth 48h)
O=C(Nc1ccc2c(c1)OCO2)c1cnn2c(C(F)(F)F)cc(-c3ccco3)nc12	HCV inh inconclusive (no result: Pf growth 48h)
C=C(C)COc1ccc(-c2n[nH]c(C)c2-c2ccc(OC)c(OC)c2)c(O)c1	HCV inh 13µM, Pf growth 96h inconclusive, Pf growth 48h inconclusive
Cc1ccc(NC(=O)C2CCN(S(=O)(=O)c3ccc4c(c3)NC(=O)C(C)S4)CC2)c(Cl)c1 (centres undefined)	HCV inh 11.2µM, Pf growth 96h inconclusive, Pf growth 48h 10.4µM
CC1CCN(c2cc(N3CCOCC3)c(F)cc2[N+](=O)[O-])CC1	Pf growth 48h inconclusive
COc1cccc(Oc2ccc3nnc(C(F)(F)F)n3n2)c1	HCV inh inconclusive
CC(=O)N(c1nc(CCl)cs1)c1c(C)cc(C)cc1C	Pf growth 96h inconclusive
O=C(N/N=C/c1ccc(OCC(=O)N2CCCCC2)cc1)c1ccccc1O	none
CCOCCCNCc1ccc(OCc2ccccc2C)c(OC)c1	HCV inh inconclusive
CCSc1nnc(NC(=O)c2ccccn2)s1	HCV inh inconclusive, Pf growth 48h 2.94µM
CCCc1nc2cc(C)c(Br)c(C)n2c1Cc1ccc(OC)cc1C	none (no result: HCV inh, Pf growth 96h, Pf growth 48h)
C=C(C)COc1ccc(-c2[nH]ncc2-c2ccc(OC)c(OC)c2)c(O)c1	HCV inh 2µM, Pf growth 96h 2.3µM, Pf growth 48h 1.9µM
O=C1NC(=O)C2(Cc3ccccc3N3CCCC32)C(=O)N1c1ccccc1 (centres undefined)	Pf growth 96h inconclusive
CCOC(=O)c1c(CN2CCNCC2)nc2ccc(Cl)cc2c1-c1ccccc1	HCV inh inconclusive (no result: Pf growth 96h, Pf growth 48h)
O=C(Nc1nc(-c2ccccc2)cs1)c1cccs1	HCV inh inconclusive
O=C(CCC1COc2ccccc2O1)NCc1ccccc1 (centres undefined)	Pf growth 96h 3.7µM (no result: Pf growth 48h)
COc1ccc(C(C(=O)NC(C)(C)C)N(Cc2cccnc2)C(=O)CCC(=O)Nc2cc(C)on2)cc1 (centres undefined)	Pf growth 96h inconclusive, Pf growth 48h inconclusive
OCCN1CCN(c2ncnc3c2sc2nc(N4CCOCC4)c4c(c23)CCC4)CC1	HCV inh 11.2µM, Pf growth 48h 13.1µM
COc1cc(OC)c(N(C)C(=O)c2cc3c(s2)-c2ccccc2S(=O)(=O)C3)cc1Cl	HCV inh 22.4µM (no result: Pf growth 96h, Pf growth 48h)
N=C1/C(=C\c2ccc(OCc3ccccc3)cc2)C(=O)N=C2SC(N3CCCC3)=NN12	none (no result: AMA1 RON2 block, HCV inh)
CCOC(=O)c1ccc(N2C(=O)c3n[nH]c(-c4ccco4)c3C2c2cccc([N+](=O)[O-])c2)cc1 (centres undefined)	HCV inh 11.2µM, Pf growth 48h 8.28µM
C/C(=N\NC(=O)C1CCCN(S(=O)(=O)c2ccccc2)C1)c1ccccn1 (centres undefined)	HCV inh inconclusive, Pf growth 48h 2.3µM
COc1ccc(S(=O)(=O)Nc2cc(C)nn2-c2ccccc2)cc1	none (no result: Pf growth 48h)
COc1cc(OC)c(-c2c3cc(O)c(=O)cc-3oc3cc(O)c(O)cc23)cc1OC	AMA1 RON2 block 7.9µM, Pf growth 96h 3.7µM, Pf growth 48h 2.3µM
Cc1nc(C)c(C(=O)OCC(=O)Nc2ccc(C)c(C)c2)s1	none (no result: HCV inh, Pf growth 96h, Pf growth 48h)
COc1cc(NC(=S)N2CCN(S(=O)(=O)c3ccc(F)cc3)CC2)cc(OC)c1	Pf growth 48h 2.3µM
C[C@@H]1C[C@H]2[C@@H]3C[C@H](F)C4=CC(=O)C=C[C@]4(C)[C@@]3(Cl)[C@@H](O)C[C@]2(C)[C@H]1C(=O)COC(=O)C(C)(C)C	Pf growth 48h 1.04µM
CC1CN(c2ccc([N+](=O)[O-])cc2Cl)CCN1S(C)(=O)=O (centres undefined)	Pf growth 48h 3.29µM
O=C(O)C1CCCCC1C(=O)NCc1ccccn1 (centres undefined)	none
CCN(CC)S(=O)(=O)c1cccc(-c2nnc(SCC(=O)NCCC3=CCCCC3)n2N)c1	Pf growth 96h 12µM
CCCCNC(=O)Nc1ccc2c(c1)N(C)C(=O)c1ccccc1S2	Pf growth 96h 3.3µM, Pf growth 48h inconclusive
S=C1NCCc2ccccc2C1c1ccccc1 (centres undefined)	Pf growth 96h inconclusive, Pf growth 48h 8.28µM
Cc1ccccc1OCCOC(=O)c1cc(S(=O)(=O)N2CCCCC2)ccc1N1CCOCC1	HCV inh 11.2µM, Pf growth 96h inconclusive, Pf growth 48h 13.1µM
Cc1nc2c(ccc3c2ccc2nc(C)sc23)s1	none (no result: Pf growth 48h)
CC1(C(=O)NS(=O)(=O)c2cccc(C#N)c2)CCN1C(=O)CC1CCCCC1 (centres undefined)	none (no result: HCV inh, Pf growth 96h, Pf growth 48h)
CC1CCCCN1CC(O)COCCC12CC3CC(CC(C3)C1)C2 (centres undefined)	HCV inh inconclusive, Pf growth 96h 8.3µM, Pf growth 48h inconclusive
FC(F)(F)C(F)(F)c1nc2nc(Cl)c(Cl)nc2[nH]1	none (no result: HCV inh, Pf growth 96h, Pf growth 48h)
CCOc1ccc(NC2=CC(=O)CCC2)cc1	HCV inh inconclusive
Cc1ccc(-c2cc(C(F)F)n3ncc(C(=O)N4CCc5ccccc5C4)c3n2)cc1	HCV inh 11µM
CC(NC(=O)CN1C(=O)NC2(CCCCC2)C1=O)c1ccc(S(N)(=O)=O)cc1 (centres undefined)	none (no result: Pf growth 96h, Pf growth 48h)
O=C(O)c1ccc(-[n+]2c(-c3ccccc3)cc(-c3ccccc3)cc2-c2ccccc2)cc1	Pf growth 96h inconclusive, Pf growth 48h inconclusive
C/C(=N/OC(=O)c1c(-c2ccccc2Cl)noc1C)c1cnccn1	Pf growth 96h inconclusive
COc1ccccc1CNC(=O)c1cc(S(=O)(=O)N2CCCC2)cn1C	Pf growth 96h inconclusive, Pf growth 48h inconclusive
O=C(CN1CCN(c2ccc(O)cc2)CC1)Nc1ccccc1C(=O)NCCc1ccccc1	HCV inh 13µM, Pf growth 96h inconclusive, Pf growth 48h inconclusive
CCSc1nnc(NC(=O)C2Cc3ccccc3CN2S(=O)(=O)CC)s1 (centres undefined)	Pf growth 96h 13.1µM
Nc1nc(N)c(C=Nc2ccc(Br)cc2)c(Nc2ccc(Br)cc2)n1	HCV inh inconclusive, Pf growth 96h 0.329µM, Pf growth 48h 0.586µM
Cc1c(NC(=O)c2cc(-c3ccc(F)cc3)on2)c(=O)n(-c2ccccc2)n1C	none
CCOC(=O)N1CCN(CC(O)COCCC23CC4CC(CC(C4)C2)C3)CC1 (centres undefined)	none (no result: Pf growth 48h)
Cc1ccc(C2NC(c3ccc(C)cc3)C(C)C(=O)C2C)cc1 (centres undefined)	Pf growth 96h inconclusive, Pf growth 48h inconclusive
CC1(C)COC(c2ccc(F)c([N+](=O)[O-])c2)=N1	HCV inh inconclusive, Pf growth 96h inconclusive
C=C(C)COc1ccc(-c2[nH]ncc2-c2ccc(OC)cc2)c(O)c1	Pf growth 96h inconclusive, Pf growth 48h inconclusive
COc1cc2c(cc1OC)CN(CC(=O)Nc1ccccc1C(=O)NC1CC1)CC2	Pf growth 48h inconclusive
O=C(NCCc1nc(-c2ccccc2)cs1)c1ccc(Br)cc1	HCV inh 11.2µM
c1ccc(CNc2c3c(nc4ccccc24)CCC3)cc1	HCV inh inconclusive, Pf growth 48h inconclusive
CCNS(=O)(=O)c1ccc(CCC(=O)Nc2cc(Cl)ccc2Oc2ccccc2)cc1	HCV inh 10µM, Pf growth 96h 8.28µM, Pf growth 48h inconclusive
COc1ccc(CCc2nnc(CCC(=O)NCc3ccc4ncccc4c3)o2)cc1	none
COc1cc(/C=C(/C#N)c2nc3ccccc3[nH]2)ccc1OCC(=O)Nc1ccccc1C(C)C	HCV inh inconclusive, Pf growth 96h 9.28µM, Pf growth 48h inconclusive
